From PubChem BioAssay AID1159580 (chemical genetic matrix, 2015)
About 2,000 (36%) of roughly 5,500 compounds were called active. Inconclusive results (about 18%) are left out. No stated cut-off is given here; in the data, active means normalized growth mostly below about 0.91 (no sharp cut-off); inconclusive means no clear call, values can overlap the other calls; inactive means mostly above about 0.92. Some of the results follow.

Test: chemical genetic growth profiling, strain panel (AID 1159580);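 further: tested at 20 µM; growth read once vehicle control cultures reached saturation at 30 °C; 1 = growth at the plate median or of vehicle wells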
Settings: S. cerevisiae deletion strains, growth OD

Measured: normalized growth

O=C1NC2CC2N1C(=O)OCc1ccccc1 (stereo not given)
inactive: locus YAL013W, strain DEP1, stronger effect = lower value 1 | locus YBR229C, strain ROT2, stronger effect = lower value 1 | locus YDL101C, strain DUN1, stronger effect = lower value 1.01 | locus YDR150W, strain NUM1, stronger effect = lower value 1.02 | locus YEL061C, strain CIN8, stronger effect = lower value 0.956 | locus YGR078C, strain PAC10, stronger effect = lower value 1.01 | locus YHR030C, strain SLT2, stronger effect = lower value 1.06 | locus YHR087W, strain rtc3, stronger effect = lower value 0.969 | locus YJL187C, strain SWE1, stronger effect = lower value 0.991 | locus YJR043C, strain POL32, stronger effect = lower value 0.993 | locus YJR075W, strain HOC1, stronger effect = lower value 1.01 | locus YLR039C, strain RIC1, stronger effect = lower value 0.99 | locus YLR058C, strain SHM2 (second series), stronger effect = lower value 0.995 | locus YLR085C, strain ARP6, stronger effect = lower value 0.978 | locus YLR262C, strain YPT6, stronger effect = lower value 1.02 | locus YML094W, strain GIM5, stronger effect = lower value 0.992 | locus YMR219W, strain ESC1, stronger effect = lower value 1 | locus YMR263W, strain SAP30, stronger effect = lower value 0.978 | locus YNL153C, strain GIM3, stronger effect = lower value 1.01 | locus YNL298W, strain CLA4 (second series), stronger effect = lower value 0.954 | locus YNL322C, strain KRE1, stronger effect = lower value 1 | locus YNR030W, strain Alg12, stronger effect = lower value 0.988 | locus YPL055C, strain LGE1, stronger effect = lower value 0.99 | locus YPL241C, strain CIN2, stronger effect = lower value 1.01 | locus YPR135W, strain CTF4, stronger effect = lower value 1.03
